In PubChem BioAssay (EPA / NIEHS):
Records with an inconclusive call do not appear. The source made the active and inactive calls. Rule for the calls: active = hit-call score of the fitted dose curve at least 0.9, where 1 is the maximum; inconclusive = response in the unintended direction; inactive = score below 0.9.

Target: human Muscarinic, M4 Receptor, CHRM4 (gene 1132) (UniProt P08173)
Experiment: NVS_GPCR_hM4: NovaScreen (NVS) G Protein-Coupled Receptor Assay for human Muscarinic, M4 Receptor (AID 2283274)
Description: NVS_GPCR_hM4 is a biochemical, single-readout assay that uses extracted gene-proteins from CHO in a cell-free assay. Measurements were taken 1 hour after chemical dosing in a 96-well plate.NVS_GPCR_hM4 is one of one assay component(s) measured or calculated from the NVS_GPCR_hM4 assay. It is designed to make measurements of radioligand binding, a form of binding reporter, as detected with scintillation counting signals by Filter-based radiodetection technology.Data from the assay component NVS_GPCR_hM4 was analyzed into 1 assay endpoint. This assay endpoint, NVS_GPCR_hM4, was analyzed in the positive analysis fitting direction relative to DMSO as the negative control and baseline of activity. Using a type of binding reporter, loss-of-signal activity can be used to understand changes in the binding as they relate to the gene CHRM4. Furthermore, this assay endpoint can be referred to as a primary readout, because the performed assay has only produced 1 assay endpoint. To generalize the intended target to other relatable targets, this assay endpoint is annotated to the gpcr intended target family, where the subfamily is rhodopsin-like receptor.
Binding assays used specific radioligands (tritiated, iodinated) with non-radioactive competitive displacement ligands in agonist or antagonist protocols (as indicated) and various reference compounds and inhibitors to titrate specific binding to receptors and transporters. Most enzyme assays (CYPs, kinases, phosphatases, proteases, HDACs) used recombinant protein and specific substrates (fluorescence mostly, some colorimetric and radioactive) and inhibitors, followed by a biochemical separation of substrate and product. All assays for the biochemical HTS were initially run in duplicate at a single concentration (10 uM for CYP450 assays and 25 uM for all others). […] Each assay was run with positive and negative controls, and concurrent controls on every plate. The follow-up (secondary) screen tested active chemical-pairs in concentration series, as well as a few additional assays not tested in the primary screen, some selected negative inactives, and several cases re-run in the concentration series for confirmatory purposes.

Sequence of human Muscarinic, M4 Receptor, CHRM4 (gene 1132) (P08173 whole entry, looked up): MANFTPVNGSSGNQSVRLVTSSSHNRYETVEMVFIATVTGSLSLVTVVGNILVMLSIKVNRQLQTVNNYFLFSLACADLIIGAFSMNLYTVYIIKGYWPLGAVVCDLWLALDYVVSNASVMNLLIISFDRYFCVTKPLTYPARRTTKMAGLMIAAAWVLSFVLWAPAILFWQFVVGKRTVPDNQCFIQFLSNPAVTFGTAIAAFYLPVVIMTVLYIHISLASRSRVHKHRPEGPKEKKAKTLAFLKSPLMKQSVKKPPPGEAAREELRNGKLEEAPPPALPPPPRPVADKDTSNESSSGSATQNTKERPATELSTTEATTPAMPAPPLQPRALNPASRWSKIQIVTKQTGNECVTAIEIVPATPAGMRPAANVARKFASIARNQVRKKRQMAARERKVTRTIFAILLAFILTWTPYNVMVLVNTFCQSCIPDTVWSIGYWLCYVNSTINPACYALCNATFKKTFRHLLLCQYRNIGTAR

Row | Compound | AC50 | outcome
1 | CN(C)C(=O)NC1(c2ccccc2)CCN(CC[C@@]2(c3ccc(F)c(F)c3)CN(C(=O)c3ccccc3)CCO2)CC1 | 16.9 µM (active) | 
2 | CCN(CC)CCOc1ccc(C(=C(Cl)c2ccccc2)c2ccccc2)cc1 | 4.2 µM (active) | 
3 | CN(C)C(=O)NC1(c2ccccc2)CCN(CCC[C@]2(c3ccc(Cl)c(Cl)c3)CCCN(C(=O)c3ccccc3)C2)CC1 | 3.46 µM (active) | 
4 | Cn1cnc2c1c(=O)[nH]c(=O)n2C |  | inactive
5 | NC(=Nc1ccccc1)Nc1ccccc1 | 14.9 µM (active) | 
6 | O=NO |  | inactive
7 | Cc1cc(SC2=C(O)C[C@@](CCc3ccc(N)cc3)(C(C)C)OC2=O)c(C(C)(C)C)cc1CO |  | inactive
8 | CO[C@@H]1COCC[C@@H]1N[C@@H]1CC[C@@](C(=O)N2CCc3ncc(C(F)(F)F)cc3C2)(C(C)C)C1 | 25 µM (active) | 
9 | CCc1nc(N)nc(N)c1-c1ccc(Cl)cc1 |  | inactive
10 | CCCCCCCCCCCCCCOS(=O)(=O)O | 31.9 µM (active) | 
